Where “and” joins values, the source holds several entries; their conditions need not be identical. Identical values can stand only once. Results filed as inconclusive are left out. The source holds several records for some structures; these can differ, active in one and inactive in another. Calls of active or inactive are those of the source. The call rests on the fitted dose curve; in most records, active means well fitted activation curve with a large enough effect; inconclusive means small, poorly fitted or top-dose-only effect; inactive means no such curve, though single readings can be large or run the other way.
Potency means the concentration at half of the fitted maximal effect.

Sequence of Cellular tumor antigen p53 (Homo sapiens) (P04637 whole entry, looked up): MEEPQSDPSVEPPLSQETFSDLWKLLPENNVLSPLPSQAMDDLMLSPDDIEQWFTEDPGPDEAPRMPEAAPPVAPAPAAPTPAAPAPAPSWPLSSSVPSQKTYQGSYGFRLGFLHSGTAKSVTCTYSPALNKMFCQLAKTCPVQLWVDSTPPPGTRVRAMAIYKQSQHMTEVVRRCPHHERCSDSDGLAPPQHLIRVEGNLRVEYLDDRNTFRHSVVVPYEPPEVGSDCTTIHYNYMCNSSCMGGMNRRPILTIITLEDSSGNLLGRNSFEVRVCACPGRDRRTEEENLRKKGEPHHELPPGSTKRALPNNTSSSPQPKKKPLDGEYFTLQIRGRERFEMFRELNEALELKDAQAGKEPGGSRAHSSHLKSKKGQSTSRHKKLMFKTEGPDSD

The target in the assay is Cellular tumor antigen p53 (Homo sapiens) (UniProt P04637). The assay can be described thus: Primary qHTS for small molecule compounds that upregulate eGFP-tagged delta133p53alpha (in N-terminal) cells. (AID 2060322). Further: nearly all actives have a fitted effect of over 75% in size.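 On activation: cells pre-induced with doxycycline then dosed without doxycycline; series mostly up to about 56 µM; 0% = DMSO vehicle and 100% = reference activator.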 The conditions noted are these: NCI-H358 eGFP-delta133p53alpha fluorescence, 24 h; activation: stronger effect = higher value. The source says:
Assay Development and Screening Technology
National Center for Advancing Translational Sciences (NCATS),
National Institute of Health (NIH), Rockville, Maryland
Cellular senescence (CS) is one of the hallmarks of aging and age-related diseases. Senescent cells are characterized by an irreversible growth arrest, an increase in senescence-associated beta-galactosidase (SA-beta-gal) activity and p16INK4a expression, an activation of the DNA damage response pathways, and the emergence of a senescence-associated secretory phenotype (SASP).
Delta133p53alpha, a human/primate-specific p53 protein isoform, delays or inhibits the induction of CS and SASP in various types of human cells, including progeria-derived fibroblasts, primary normal astrocytes, and CD8+ T lymphocytes. Induction of delta133p53alpha with small molecule compounds may provide therapeutic opportunities for inhibition of senescence/SASP-associated pathologies in progeria syndromes, astrocyte-mediated neuroprotection in neurodegenerative diseases, and possibly prevention and treatment of a wider range of senescence- and aging-associated diseases.
Here we report the development and validation of a cell-based quantitative high throughput screening (qHTS) assay in 1,536-well format. This qHTS assay uses the NCI-H358 cell line with doxycycline-inducible expression of enhanced green fluorescent protein (eGFP)-tagged delta133p53alpha, which allows efficient and highly quantitative measurement of the protein levels.
PROTOCOL TABLE (as described by Inglese J, Shamu CE and Guy RK. 2007)
SEQUENCE No. (e.g., 1, 2, 3, etc.); […] (e.g., Cells, Incubation, Reagent, etc.); VALUE; DESCRIPTION.
1; Cells; 4uL; 800 doxycycline treated cells / well in doxycycline-free media, 1536-well black, clear-bottom low base Aurora microplates.
2; Compounds; 23 nL; Kalypsis pin tool (Wako) equipped with 1536-well pin heads, 5-azacytidine positive control.
3; Incubation; 24 hr; 37C, 5% CO2; 95% relative humidity.
4; Aspiration; 1x; BioTek EL406 washer dispenser (Agilent).
5; Fixing; 3.5% paraformaldehyde, BioTek EL406 washer dispenser (Agilent).
6; Washing; 1x PBS; BioTek EL406 washer dispenser (Agilent).
7; Nuclei staining; 1:1000 dilution of Hoechst 33342 (Thermofisher), BioTek EL406 washer dispenser (Agilent).
8; Incubation; 20 min; in the dark at room temperature.
9; Washing; 2x, 1x PBS (ThermoFisher), BioTek EL406 washer dispenser (Agilent).
10; Reagent; 10 uL; 1x PBS per well, sealed with clear adhesive tape.
NOTES (numbers refer to sequence numbers above).
1. NCI-H358 cells expressing eGFP-tagged delta133p53alpha were grown in T75 culture flasks and treated with doxycycline for 24h, at 10 ng/ml for eGFP-D133p53a cells (N-terminal cell) and 100 ng/ml for D133p53a-eGFP cells (C-terminal cells). Cells were trypsinized, counted using a Counted 3 Automated Cell Counter (Thermo Fisher), and diluted to a concentration of 200,000 cells/ml. A Multidrop Combi Reagent Dispenser (ThermoFisher) was used to dispense 800 cells/well in […] of doxycycline-free media, into 1536-well black/clear bottom low base plates (AuroraMicroplates).
2. After plating cells, 23 nl of compound library, DMSO vehicle control or positive control (5-azacytidine) were transferred by Pin Tool (Wako). The plate map layout was the same for each plate: (column 1) non-doxycycline treated cells + DMSO vehicle control; (column 2) doxycycline treated cells + DMSO vehicle control baseline; (column 3) doxycycline treated cells + positive control 57.5 uM final concentration 5-azacytidine; (column 4) doxycycline treated cells + serial dilution of 5-azacytidine, 16-point 1:2 titration spanning 1.8 nM to […] final concentration; (columns 5-48) doxycycline treated cells + titration of library compounds.
3. Cells were incubated at 37 °C, 5 % CO2, 95% RH with breathable metal lid for 24h.
4-10. […] After two washes, 10 ul of 1X PBS (Thermo Fisher) was dispensed to each well. Clear adhesive plate seals (VWR) were applied and plates stored at 4 °C.
11. […]
In general terms: qHTS replaces the single test concentration by a dilution series.
With `C[C@H]1CN(Cc2ccc(CC(=O)N3CCC(Nc4cccc(F)c4)CC3)cc2)CCN1`, the activation was -12.4% (inactive).
On the same count and under the same terms, next, `O=C1NCN(c2ccccc2)C12CCN(CCCOc1ccc(F)cc1)CC2`: 0.837% (inactive); `C=C(C)[C@@H]1[C@H]2OC(=O)[C@H]1[C@]1(O)C[C@H]3O[C@]34C(=O)O[C@H]2[C@]14C`: 4.33% (inactive).
Still for that read-out and setting: next, `CCOC(=O)C1(c2ccccc2)CCN(CCc2ccc(N)cc2)CC1`: -6.69% (inactive).
Turning to `COC[C@H]1OC(=O)c2coc3c2[C@@]1(C)C1=C(C3=O)[C@@H]2CC[C@H](O)[C@@]2(C)C[C@@H]1OC(C)=O`, the activation was 13.2% (inactive).
Regarding `COC(=O)[C@@H](N)CCCN=C(N)N[N+](=O)[O-]`, the activation was -9.21% (inactive) and -14.8% (inactive).
With `C[C@@H]1C[C@@H]([C@H](O)CC2CC(=O)NC(=O)C2)C(=O)[C@@H](C)C1`, the Potency is 4.37 µM (active) and 968 nM (active).
As for `C/C=C(\C)C(=O)OC1CC2C(C)(C)OC(=O)CC(OC(C)=O)C2(C)C2CC(OC(=O)C(C)C)C3(C)C(c4ccoc4)CC4OC43C12C` (stereo not given), the activation was -19.8% (inactive).
Take `Cc1[nH]nc2ccc(-c3cncc(OC[C@@H](N)Cc4c[nH]c5ccccc45)c3)cc12`: the Potency was 8.63 µM (active) and the activation is 8.93% (inactive).
On to `Oc1ccc(Cl)cc1Cc1ccccc1`, for which the Potency was 45.5 µM (active) and 24.6 µM (active).
As for `C[N+](C)(C)CCOC(=O)CBr`, the activation was -13.1% (inactive).
In the case of `CC[C@@]1(O)C(=O)OCc2c1cc1n(c2=O)Cc2cc3ccccc3nc2-1`, the Potency is 1.09 µM (active).
For `CC(C)NC(C)C`, the activation is -1.69% (inactive).
For `C[N+]1(C)CCN(c2ccccc2)CC1`, the activation was -0.912% (inactive).
Same read-out and setting: next, `CN1CCc2cc3c(cc2[C@H]1[C@@H]1OC(=O)c2c1ccc1c2OCO1)OCO3`: -11% (inactive).
As to `O=c1[nH]c2ccc(Cl)cc2c(N[C@@H]2CN3CCC2CC3)c1-c1nc2ccccc2[nH]1`, the Potency was 17.2 µM (active) and 2.69 µM (active).
Turning to `CC(C)Oc1cccnc1N(C)C1CCN(Cc2ccccc2)CC1`, the activation is -4.1% (inactive).
Still for that read-out and setting: next, `COc1ccc2[nH]cc(CCN(C(C)C)C(C)C)c2c1`: 23.2% (inactive); `C=CCC1([C@H](C)CCC)C(=O)NC(=O)NC1=O`: 7.34% (inactive).
On the same count and under the same terms, next, `CC(C)(O)C(Cl)(Cl)Cl`: -9.6% (inactive); `c1ccc2c(CN3CCNCC3)cccc2c1`: 12.1% (inactive).
For the compound `COc1c(C(C)C)cc2c(c1O)[C@@]1(C(=O)O)CCCC(C)(C)C1CC2` (stereo not given in full), the activation is -13% (inactive).
On the same count and under the same terms, next, `COc1ccc(CNC(=O)/C=C/c2ccc3[nH]cc(CCN(C)C)c3c2)cc1`: 13.3% (inactive); `Clc1ccc(OCC2=NCCN2)cc1Cl`: -0.955% (inactive).
The same measure, in the same setting: next, `C[C@]12CC[C@H](O[C@@H]3O[C@H](CO)[C@@H](O)[C@H](O)[C@H]3O)CC1=CC[C@@H]1C2CC[C@]2(C)[C@@H](C3=CC(=O)OC3)CC[C@]12O` (stereo not given in full): 0.763% (inactive); `CC(C(=O)c1ccccc1)N(C)C` (stereo not given): 22.6% (inactive).
On to `CC(=O)Nc1cc([As](=O)(O)O)ccc1O`, for which the activation is -10.9% (inactive).
Consider `CC(C)(O)/C=C/C(=O)[C@](C)(O)[C@H]1[C@H](O)C[C@@]2(C)[C@@H]3CC=C4[C@@H](C[C@H](O)C(=O)C4(C)C)[C@]3(C)C(=O)C[C@]12C`, for which the Potency is 4.65 µM (active).
For `CCCCCn1cc(C(=O)C2C(C)(C)C2(C)C)c2ccccc21`, the activation is -0.955% (inactive).
Same read-out and setting: as for `CC1CCCC(O)CC(=O)Cc2cc(O)cc(O)c2C(=O)O1` (stereo not given), the figure is 7.63% (inactive); as for `C[C@H]1C(=O)O[C@H]2[C@H](O)[C@]34C5OC(=O)[C@]3(O[C@@H]3OC(=O)[C@H](O)C34[C@H](C(C)(C)C)[C@H]5O)C12O` (stereo not given in full), -12.2% (inactive); as for `CN1C(=O)[C@]23CC4C(C)(C)[C@@]5(C[C@@]41CN2CC[C@@]3(C)O)C(=O)Nc1c5ccc2c1OC=CC(C)(C)O2` (stereo not given in full), -19.1% (inactive).
Same read-out and setting: as for `c1ccc(N2CCNCC2)cc1`, the figure is -33.3% (inactive); as for `C=C[C@H]1CN2CC[C@H]1C[C@@H]2[C@@H](O)c1ccnc2ccccc12`, 3.57% (inactive).
On the same count and under the same terms, as for `CC(C)c1cccc(C(C)C)c1O`, the figure is 0.683% (inactive) and -5.08% (inactive) and -18.8% (inactive).
Regarding `CCCCc1ccc(C(=O)O)nc1`, the activation was 16.6% (inactive).
The same measure, in the same setting: next, `NC(CCP(=O)(O)O)C(=O)O` (stereo not given): -26.8% (inactive).
`CC1=C[C@H]2O[C@@H]3C[C@H]4OC(=O)/C=C/C=C/C(=O)OCC/C(C)=C/C(=O)OC[C@@]2(CC1)[C@]4(C)[C@]31CO1`: the Potency was 0.0165 µM (active).
`COC(=O)c1cncn1C(C)c1ccccc1` (stereo not given): the activation was -29.3% (inactive).

Source of the values: PubChem BioAssay (NCATS).
